Our source for the binding signal values is paper PMC7862700, “An all-to-all approach to the identification of sequence-specific readers for epigenetic DNA modifications on cytosine”.

Experiment in all cases: DAPPL (digital affinity profiling via proximity ligation, sequencing); 10 mM Tris-HCl pH 7.5, 50 mM NaCl, 1 mM DTT, 4% glycerol, room temperature, 30 min; GST-TFs on glutathione beads, 16-mer random dsDNA library, 0.1% formaldehyde crosslink after washing; high values mean tight binding
Conditions in all cases: protein: recombinant; tags: N-terminal GST; dsDNA, one strand shown

Experiment [1] addresses T1, ERF (Homo sapiens, UniProt P50548 1-548).
T1 sequence: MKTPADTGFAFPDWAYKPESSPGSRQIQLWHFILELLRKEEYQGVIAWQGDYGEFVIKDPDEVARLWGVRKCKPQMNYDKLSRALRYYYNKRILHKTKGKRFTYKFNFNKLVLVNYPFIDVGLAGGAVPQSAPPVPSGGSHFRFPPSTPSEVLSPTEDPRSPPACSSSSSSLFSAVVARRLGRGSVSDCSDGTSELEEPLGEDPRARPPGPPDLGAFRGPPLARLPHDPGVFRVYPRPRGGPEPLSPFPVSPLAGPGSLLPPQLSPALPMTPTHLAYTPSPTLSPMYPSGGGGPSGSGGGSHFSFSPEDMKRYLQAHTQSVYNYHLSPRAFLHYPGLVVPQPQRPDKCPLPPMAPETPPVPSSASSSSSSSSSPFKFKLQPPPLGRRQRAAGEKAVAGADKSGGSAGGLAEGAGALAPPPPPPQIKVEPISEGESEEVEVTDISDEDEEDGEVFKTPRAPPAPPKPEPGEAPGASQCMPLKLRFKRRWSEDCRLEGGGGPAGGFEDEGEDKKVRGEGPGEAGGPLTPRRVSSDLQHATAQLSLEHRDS
Summed up:
(§1)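 A tag-only sample was pooled with DNA-barcoded human transcription factors that had been expressed in yeast as GST fusions and captured on glutathione beads. The pools were incubated for 30 min at room temperature with 200 nmole of a random double-stranded 16-mer DNA library in Tris/NaCl/DTT/glycerol buffer, then washed, crosslinked with 0.1% formaldehyde, proximity-ligated (BsaI/T4 ligase, 1 h, 37 °C), PCR-amplified and sequenced on an Illumina NextSeq500. Binding signal is each hexamer's read frequency for a factor divided by its frequency for the tag-only sample.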

For experiment [2], the target named is T2, ETV3L (Homo sapiens, UniProt Q6ZN32 1-361).
T2 sequence: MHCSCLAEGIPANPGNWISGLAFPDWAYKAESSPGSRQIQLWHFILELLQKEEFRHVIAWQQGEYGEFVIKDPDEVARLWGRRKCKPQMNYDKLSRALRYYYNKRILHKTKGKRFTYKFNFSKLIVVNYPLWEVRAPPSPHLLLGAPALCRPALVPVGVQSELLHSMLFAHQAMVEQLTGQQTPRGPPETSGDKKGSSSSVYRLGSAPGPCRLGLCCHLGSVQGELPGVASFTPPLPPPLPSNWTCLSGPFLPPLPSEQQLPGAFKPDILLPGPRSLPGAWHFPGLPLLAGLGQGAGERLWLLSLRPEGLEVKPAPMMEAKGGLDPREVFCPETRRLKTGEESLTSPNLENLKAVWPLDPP
The essentials:
as §1

In experiment [3] the target is T3, ETS2 (Homo sapiens, UniProt P15036 1-469).
T3 sequence: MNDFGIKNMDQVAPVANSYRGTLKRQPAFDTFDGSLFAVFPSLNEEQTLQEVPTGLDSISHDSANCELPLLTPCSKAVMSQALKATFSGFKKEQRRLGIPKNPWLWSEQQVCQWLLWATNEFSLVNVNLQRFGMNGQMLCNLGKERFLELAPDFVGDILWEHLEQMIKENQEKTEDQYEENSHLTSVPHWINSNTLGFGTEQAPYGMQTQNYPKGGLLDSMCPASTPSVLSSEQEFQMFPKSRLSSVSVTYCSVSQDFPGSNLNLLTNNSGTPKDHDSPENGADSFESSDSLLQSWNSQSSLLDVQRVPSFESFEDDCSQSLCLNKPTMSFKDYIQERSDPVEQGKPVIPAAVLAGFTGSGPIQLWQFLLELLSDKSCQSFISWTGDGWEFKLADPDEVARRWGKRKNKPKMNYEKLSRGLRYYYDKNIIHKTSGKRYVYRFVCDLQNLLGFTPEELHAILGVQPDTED
The essentials: as §1

Experiment [4] concerns the target T4, ETV7 (Homo sapiens, UniProt Q9Y603 1-341).
T4 sequence: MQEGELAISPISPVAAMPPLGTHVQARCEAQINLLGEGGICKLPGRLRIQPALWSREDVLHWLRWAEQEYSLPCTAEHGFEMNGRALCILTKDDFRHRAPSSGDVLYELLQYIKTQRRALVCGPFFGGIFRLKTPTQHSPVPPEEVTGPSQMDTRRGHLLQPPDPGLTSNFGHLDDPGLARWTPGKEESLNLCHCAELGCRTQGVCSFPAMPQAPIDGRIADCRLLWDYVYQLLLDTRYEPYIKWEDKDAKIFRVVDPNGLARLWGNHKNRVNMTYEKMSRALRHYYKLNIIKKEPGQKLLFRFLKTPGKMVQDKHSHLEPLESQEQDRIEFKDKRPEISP
Summed up:
as §1

Experiment [5] concerns the target T5, ELF5 (Homo sapiens, UniProt Q9UKW6-2 1-255).
T5 sequence: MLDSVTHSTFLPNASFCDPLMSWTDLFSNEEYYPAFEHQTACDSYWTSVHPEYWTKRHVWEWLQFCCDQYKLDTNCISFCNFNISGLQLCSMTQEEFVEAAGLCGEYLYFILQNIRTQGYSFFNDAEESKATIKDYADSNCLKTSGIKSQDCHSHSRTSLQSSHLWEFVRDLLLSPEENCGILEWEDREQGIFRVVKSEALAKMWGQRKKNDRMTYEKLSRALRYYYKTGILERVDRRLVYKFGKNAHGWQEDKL
The essentials:
as §1

Experiment [6] has as its target T6, ETV3 (Homo sapiens, UniProt P41162-2 1-143).
T6 sequence: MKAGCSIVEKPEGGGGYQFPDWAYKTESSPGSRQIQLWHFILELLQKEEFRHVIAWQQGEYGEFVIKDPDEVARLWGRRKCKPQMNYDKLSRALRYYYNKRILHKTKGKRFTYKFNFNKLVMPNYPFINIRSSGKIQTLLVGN
Summed up:
as §1

The target in experiment [7] is T7, SPDEF (Homo sapiens, UniProt O95238 1-335).
T7 sequence: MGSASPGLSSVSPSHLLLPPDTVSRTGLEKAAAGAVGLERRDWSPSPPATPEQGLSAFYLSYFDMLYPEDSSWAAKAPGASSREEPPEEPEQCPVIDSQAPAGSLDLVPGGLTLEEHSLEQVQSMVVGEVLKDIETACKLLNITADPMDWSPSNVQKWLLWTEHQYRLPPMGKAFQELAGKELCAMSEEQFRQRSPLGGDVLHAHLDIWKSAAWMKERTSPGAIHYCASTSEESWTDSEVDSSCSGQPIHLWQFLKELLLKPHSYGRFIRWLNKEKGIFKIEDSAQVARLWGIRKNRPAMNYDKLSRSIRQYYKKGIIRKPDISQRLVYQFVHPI
The essentials:
as §1

Experiment [8] concerns the target ETV6 (Homo sapiens, UniProt P41212 1-452). The essentials:
as §1

ETV6, sequence (P41212 whole entry): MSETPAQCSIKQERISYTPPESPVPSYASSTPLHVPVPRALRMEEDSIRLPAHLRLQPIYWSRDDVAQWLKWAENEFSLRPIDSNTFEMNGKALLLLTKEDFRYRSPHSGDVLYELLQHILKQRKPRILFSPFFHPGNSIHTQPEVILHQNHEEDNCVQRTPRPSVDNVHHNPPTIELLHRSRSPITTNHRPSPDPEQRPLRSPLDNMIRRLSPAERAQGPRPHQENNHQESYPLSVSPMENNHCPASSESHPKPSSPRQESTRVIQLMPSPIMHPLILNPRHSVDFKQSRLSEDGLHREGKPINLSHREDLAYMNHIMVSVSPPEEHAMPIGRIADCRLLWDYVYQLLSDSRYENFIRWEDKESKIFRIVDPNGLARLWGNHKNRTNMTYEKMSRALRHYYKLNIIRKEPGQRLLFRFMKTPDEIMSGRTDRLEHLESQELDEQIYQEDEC

As for ACGATC, the binding signal in experiment [1] is 1.16 fold enrichment (6-mer frequency, TF over GST control); in experiment [2], 1.02 fold enrichment (6-mer frequency, TF over GST control); in experiment [3], 1.14 fold enrichment (6-mer frequency, TF over GST control); in experiment [4], 1 fold enrichment (6-mer frequency, TF over GST control); in experiment [5], 1.01 fold enrichment (6-mer frequency, TF over GST control); in experiment [6], 1.03 fold enrichment (6-mer frequency, TF over GST control).

Take TGTGCA: the binding signal is 1.21 fold enrichment (6-mer frequency, TF over GST control) in experiment [1]; 1.06 fold enrichment (6-mer frequency, TF over GST control) in experiment [2]; 1.16 fold enrichment (6-mer frequency, TF over GST control) in experiment [3]; 1.14 fold enrichment (6-mer frequency, TF over GST control) in experiment [7]; 1.08 fold enrichment (6-mer frequency, TF over GST control) in experiment [6]; 1 fold enrichment (6-mer frequency, TF over GST control) in experiment [8].

Regarding TTGAGG, the binding signal in experiment [1] was 1.12 fold enrichment (6-mer frequency, TF over GST control); in experiment [2], 1.03 fold enrichment (6-mer frequency, TF over GST control); in experiment [3], 1.04 fold enrichment (6-mer frequency, TF over GST control); in experiment [4], 1.03 fold enrichment (6-mer frequency, TF over GST control); in experiment [5], 1.11 fold enrichment (6-mer frequency, TF over GST control); in experiment [6], 1.12 fold enrichment (6-mer frequency, TF over GST control). Moreover, the binding signal in experiment [8] was 1.13 fold enrichment (6-mer frequency, TF over GST control).

Turning to GACTTT, the binding signal in experiment [1] is 1.09 fold enrichment (6-mer frequency, TF over GST control); in experiment [2], 1.13 fold enrichment (6-mer frequency, TF over GST control); in experiment [3] it was 1.17 fold enrichment (6-mer frequency, TF over GST control); in experiment [4] it was 1.2 fold enrichment (6-mer frequency, TF over GST control); in experiment [5], 1.13 fold enrichment (6-mer frequency, TF over GST control); in experiment [6], 1.14 fold enrichment (6-mer frequency, TF over GST control). Moreover, the binding signal in experiment [8] was 1.14 fold enrichment (6-mer frequency, TF over GST control).

Turning to TGATCG, the binding signal in experiment [1] was 1.24 fold enrichment (6-mer frequency, TF over GST control); in experiment [2] it was 1.09 fold enrichment (6-mer frequency, TF over GST control); in experiment [3], 1.03 fold enrichment (6-mer frequency, TF over GST control); in experiment [4], 1.03 fold enrichment (6-mer frequency, TF over GST control); in experiment [5], 1.04 fold enrichment (6-mer frequency, TF over GST control); in experiment [6] it was 1.11 fold enrichment (6-mer frequency, TF over GST control). In experiment [8], the binding signal is 1.12 fold enrichment (6-mer frequency, TF over GST control).

For AATCGC, the binding signal is 1.01 fold enrichment (6-mer frequency, TF over GST control) in experiment [1]; 1.05 fold enrichment (6-mer frequency, TF over GST control) in experiment [2]; 1.17 fold enrichment (6-mer frequency, TF over GST control) in experiment [3]; 1.07 fold enrichment (6-mer frequency, TF over GST control) in experiment [4]; 1.1 fold enrichment (6-mer frequency, TF over GST control) in experiment [5]; 1.08 fold enrichment (6-mer frequency, TF over GST control) in experiment [6]. Moreover, the binding signal in experiment [8] was 1.17 fold enrichment (6-mer frequency, TF over GST control).

As to TTTCGC, the binding signal in experiment [1] was 1.1 fold enrichment (6-mer frequency, TF over GST control); in experiment [2], 1.25 fold enrichment (6-mer frequency, TF over GST control); in experiment [3], 1.14 fold enrichment (6-mer frequency, TF over GST control); in experiment [4], 1.16 fold enrichment (6-mer frequency, TF over GST control); in experiment [5], 1.08 fold enrichment (6-mer frequency, TF over GST control); in experiment [6] it was 1.13 fold enrichment (6-mer frequency, TF over GST control). For the same sequence, the binding signal in experiment [8] was 1.11 fold enrichment (6-mer frequency, TF over GST control).
